# Hit rate of the full screen: of about 330,000 compounds, about 880 (0.27%) were called active. Another 1% or so got no clear call; they are omitted. The rule behind the calls is not given here. A selection follows.
# Experiment: beta-lactam sensitization of Mtb H37Rv, H37Rv (AID 434955);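 note: growth measured after seven days incubation then overnight dye step; 0% = bacteria only wells and 100% = bacteria with antibiotic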
# Conditions: M. tuberculosis H37Rv growth with meropenem, percent inhibition, at 25 µM
# [1] = measured here: primary screen without meropenem
Compound,inhibition (stronger effect = higher value),inhibition [1] [%]
CC(C)(C)C1CCc2c(sc3nc(SCC(N)=O)nc(N)c23)C1 (stereo not given),99.1% (inactive),99.3
Brc1ccc(Nc2c3c(nc4ncnn24)CCC3)cc1,-0.68% (inactive),-2.17
O=C(NCC(=O)N1CCN(c2ccccc2O)CC1)c1ccc2ccccc2c1,10.4% (inactive),3.65
CCN(CCn1cccn1)C(=O)CC1C(=O)NCCN1Cc1cccc(OC)c1OC (stereo not given),-2.12% (inactive),0.4
CC(C)CCN1CCN(Cc2cn[nH]c2C2CCCCC2)CC1CCO (stereo not given),-6.26% (inactive),2.27
CC(=O)C[C@@H](O)CC(=O)[C@H]1OC(=O)CCCCCCc2ccccc21,1.26% (inactive),-0.35
C[C@H](CO)N1C[C@H](C)[C@@H](CN(C)S(=O)(=O)c2ccc(F)cc2)Oc2c(NC(=O)Nc3ccccc3)cccc2C1=O,5.19% (inactive),4.04
CC1=CC(=O)C=CC1(C)C(Cl)(Cl)Cl (stereo not given),-0.23% (inactive),1.78
CCC(C)NCC(=O)Nc1ccc([N+](=O)[O-])cc1C(=O)Nc1ccccc1F (stereo not given),-6.32% (inactive),3.29
CC1CC(C)CN(S(=O)(=O)c2cccc(C(=O)N3C(=O)c4cccc(N)c4C3=O)c2)C1 (stereo not given),-7.74% (inactive),-0.88
Cc1c(C)c(C)c(S(=O)(=O)N2CCC3(CC2)OCCO3)c(C)c1C,-2.23% (inactive),-3
C[C@H]1CN([C@@H](C)CO)C(=O)Cc2cc(NS(C)(=O)=O)ccc2O[C@@H]1CN(C)CC1CC1,-11.2% (inactive),2.75
Cc1ccc2nc(-c3ccc(NC(=O)CN(C)S(=O)(=O)c4ccccc4)cc3)sc2c1,11.9% (inactive),3.33
CCOC(=O)c1ccc(NC(=O)c2ccc(NC(=O)C3CCCO3)cc2)cc1 (stereo not given),79.3% (inactive),83.3
CCn1c(/C=N/NC(=O)c2ccc(OC)cc2)nc2ccccc21,99.1% (inactive),99.4
O=C(Nc1ccc(F)cc1F)N1CCCN(CCOc2ccccc2)CC1,-1.99% (inactive),-0.11
CSc1sc(C(=O)NNC(=O)c2ccc(Cl)cc2)c2c1C=CCC2,-5.38% (inactive),4.57
Cc1oc2c(F)c(F)c(F)c(F)c2c1S(=O)(=O)Nc1cccc(C(F)(F)F)c1,5.72% (inactive),5.66
Cc1ccc(NC(=O)c2nc[nH]c2C(=O)N2CCCCC2)c(C(=O)c2ccccc2)c1,9.07% (inactive),12.6
O=C1NC(c2ccccc2)CCC1(Cl)Cl (stereo not given),0.94% (inactive),1.7

Compound,inhibition (stronger effect = higher value),inhibition [1] [%]
COc1ccc(C)cc1NC(=O)C(OC(=O)c1cccc(S(=O)(=O)N(C)c2ccccc2)c1)c1ccccc1 (stereo not given),-1.94% (inactive),9.6
CCOc1ccc2ccccc2c1/C=N/NC(=O)c1c(C)cc(C)[nH]c1=O,-16.1% (inactive),-1.48
O=C(NCCCCCCCCCNC(=O)C(F)(F)F)C(F)(F)F,3.21% (inactive),10.9
O=C1CC2(CC(c3ccc(Cl)cc3)=NO2)C(=O)N1c1ccccc1 (stereo not given),-4.42% (inactive),-1.92
CCCCC1(C(=O)OCC)NC(c2ccc(O)cc2)C2C(=O)N(c3ccccc3)C(=O)C21 (stereo not given),-5.62% (inactive),-0.56
O=C(CCCNS(=O)(=O)c1cccc2nsnc12)NCCN1CCN(c2ccccc2F)CC1,-11.3% (inactive),-10.3
CCOc1ccc(NC(=S)NC(=O)/C=C/c2ccc(OC)cc2)c([N+](=O)[O-])c1,-1.27% (inactive),1.54
CSc1ccccc1NC(=O)c1ccc2c(c1)CCN2S(C)(=O)=O,-1.11% (inactive),-0.34
CCOC(=O)c1c(S(=O)(=O)Nc2ccc(CN3CCC(C)CC3)cc2)c(C)n(C)c1C,-2.23% (inactive),3.26
Cc1ccc(S(=O)(=O)N2CCC(C(=O)OCC(=O)N(C)c3ccccc3)CC2)cc1C,-8.73% (inactive),-4.4
CC(=O)NC1(c2ccc(F)cc2)CCN(C(=O)c2c(F)cccc2F)CC1,8.64% (inactive),0.61
O=C(NCC1CCCO1)C(C(=O)c1ccccc1)n1cc(Cl)ccc1=O (stereo not given),6.75% (inactive),-1.73
O=C(NCc1ccc(F)cc1)C1CCN(C(=O)Nc2ccc(F)cc2)CC1,-23.9% (inactive),-6
CC(Nc1nc(C(F)(F)F)nc2ccccc12)c1cccs1 (stereo not given),4.44% (inactive),8.98
CCOC(=O)C1=C(CCc2ccccc2)NC(=O)NC1c1ccc2ccccc2c1 (stereo not given),30% (inactive),52.5
COc1ccccc1NC(=O)COC(=O)CNC(=O)C1CCCCC1,-1.14% (inactive),-2.95
CN(C)Cc1ccccc1C1(O)c2ccccc2CSc2ccccc21 (stereo not given),-0.96% (inactive),2.09
CCN(CC)CCn1c(=S)[nH]c2ncccc2c1=O,-13.3% (inactive),-17.8
CC(=O)Nc1ccc(N2C(=O)CC(Sc3nccc(C)n3)C2=O)cc1 (stereo not given),-4.91% (inactive),-1.37
CCOc1ccc(CNC(=O)CCC(=O)N2CCSc3ccccc32)cc1,-9.71% (inactive),-7.82

# Reference: PubChem BioAssay AID434955 (Southern Research Specialized Biocontainment Screening …, 2010)
